Laboratory results taken from PubChem BioAssay AID743343 (Broad Institute, 2014).
Results with a measured potency or affinity are listed apart. Active and inactive are the calls of the source. How the calls were made is not given here.

Test system: Drosophila melanogaster bursicon receptor LGR2 (rickets)
Assay: LGR2 antagonists, dose response, cell-based, HEK293, CRE-luciferase reporter, cherry pick, set 2 (AID 743343)

SMILES	outcome
O=[N+]([O-])c1ccc(-c2cnc(SC(c3ccccc3)c3ccccc3)[nH]2)cc1	inactive
CO[C@H]1CN(C)C(=O)c2ccc(NC(=O)c3ccc(-c4ccccc4)cc3)cc2OC[C@@H](C)NC[C@@H]1C	inactive
CCOC(=O)C1=CCN(S(=O)(=O)c2ccccc2C)C1c1cccc(C)c1 (stereo not drawn)	inactive
COc1cccc(C(=O)Nc2ccc3c(c2)OC[C@@H](C)N(CC2CC2)C[C@H](C)[C@H](OC)CN(C)C3=O)c1	inactive
O=c1cc(-c2c(F)c(F)c(F)c(F)c2F)oc2ccccc12	inactive
C[C@H](CO)N1C[C@H](C)[C@@H](CN(C)CC2CCOCC2)Oc2ncc(Br)cc2C1=O	inactive
COCC(=O)N[C@@H]1CC[C@@H](CC(=O)NCc2ccccc2OC)O[C@@H]1CO	inactive
COCC#Cc1ccc2c(c1)O[C@H](CN(C)S(=O)(=O)c1cccc(F)c1)[C@@H](C)CN([C@H](C)CO)S2(=O)=O	inactive
CC(C)N(C(=O)Nc1ccc2nsnc2c1)C(C)C	inactive
CC(=O)N1CCc2cc(S(=O)(=O)C(C)CC(=O)NCc3ccco3)ccc21 (stereo not drawn)	inactive
O=C(NCc1ccco1)c1cc(NS(=O)(=O)c2cccc([N+](=O)[O-])c2)ccc1O	inactive
COc1ccccc1CNS(=O)(=O)c1ccc(N2CCCC2)cc1Br	inactive
COC(=O)c1ccc(Nc2cc(C)nc3ccc(C)cc23)cc1	inactive
COc1cccc(C#Cc2ccc([C@@H]3[C@@H](CO)N(C(=O)C4CCC4)[C@H]3C#N)cc2)c1	inactive
CCOC(=O)c1c(C)n(C)c2ccc(OCC(O)CNCCc3ccccc3)cc12 (stereo not drawn)	inactive
C[C@@H]1CN([C@H](C)CO)C(=O)c2c(c3ccccc3n2C)-c2ccccc2CO[C@H]1CN(C)S(=O)(=O)c1cn(C)cn1	inactive
COc1ccc(S(=O)(=O)N2CCN(C(=O)c3ccc(C)o3)CC2)cc1	inactive
O=C(c1ccc(CSc2nc3ccncc3[nH]2)cc1)N1CCN(c2cccc(Cl)c2)CC1	inactive
CCc1nnc2cccc(Cl)n12	inactive
Cc1noc2ncnc(Sc3ccc(Br)cc3)c12	inactive
COc1ccc(S(=O)(=O)N2CCOCC2)cc1NC(=O)COc1ccc(C)cc1	inactive
C[C@H](CO)N1C[C@H](C)[C@H](CN(C)Cc2ccccc2)Oc2c(NS(=O)(=O)c3cn(C)cn3)cccc2C1=O	inactive
Cc1cccc(Cn2ncc(Cl)c(Cl)c2=O)c1	inactive
